Test results reported in PubChem BioAssay (NCI).
Where “and” joins values, the source holds several entries; their conditions need not be identical. Equal entries are not always repeated. About 79,000 compounds went through this panel and 15% of them were active in at least one assay; those are over-represented in the sample as a whole. Some compounds were tested as several samples or in several runs, with calls that do not always agree. Calls of active or inactive are those of the source. Cut-off read from the data, not from the text of the source: active = growth inhibition above about 70%; inactive = the rest.

Tests used:
[1] = NCI Yeast Anticancer Drug Screen. Data for the rad50 strain (AID 155);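 note: 0% = growth of vehicle-only cultures of the same strain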; conditions: S. cerevisiae rad50 strain growth inhibition, stronger effect = higher value
Outline: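 Relative growth inhibition (compound vs vehicle) was measured in yeast with a defined repair-gene alteration.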

[2] = NCI Yeast Anticancer Drug Screen. Data for the mec2-1 strain (AID 157); conditions: S. cerevisiae mec2-1 strain, stronger effect = higher value
Outline: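 Vehicle-treated cultures served as reference for growth inhibition of compound-exposed mec2-1 yeast.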

[3] = NCI Yeast Anticancer Drug Screen. Data for the sgs1 mgt1 strain (AID 161);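 note: 0% = growth of cultures given vehicle only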; conditions: S. cerevisiae sgs1 mgt1 strain, stronger effect = higher value
Outline: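 Genetically altered yeast, compound exposure, growth inhibition relative to vehicle.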

[4] = NCI Yeast Anticancer Drug Screen. Data for the cln2 rad14 strain (AID 165);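 note: 0% = growth equal to vehicle treated cultures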; conditions: S. cerevisiae cln2 rad14 strain, stronger effect = higher value
Outline: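 Each compound was tested on cln2 rad14 yeast. Inhibition of growth was calculated against vehicle-exposed controls.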

[5] = NCI Yeast Anticancer Drug Screen. Data for the bub3 strain (AID 167); conditions: S. cerevisiae bub3 mutant strain, stronger effect = higher value
Outline: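 Screening used yeast with an engineered genetic alteration affecting cell cycle control. Compound-exposed cultures were compared with vehicle cultures, and reduced growth was taken as inhibition.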

[6] = NCI Yeast Anticancer Drug Screen. Data for the mlh1 rad18 strain (AID 175); conditions: S. cerevisiae mlh1 rad18 strain growth inhibition, stronger effect = higher value
Outline: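 Vehicle-treated cultures served as the reference for growth inhibition in a yeast strain carrying DNA damage repair alterations exposed to each compound.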

[7] = NCI Yeast Anticancer Drug Screen. Data for the wt2 strain (AID 169);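 note: 0% = growth of vehicle-treated yeast cultures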; conditions: S. cerevisiae wt2 strain growth inhibition, stronger effect = higher value
Outline: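 Inhibition of yeast growth was determined after compound treatment, normalised to controls receiving only vehicle.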

[8] = at 5.0 µM (retest, dose inferred, filed as 0.5)
[9] = at 50.0 µM (retest, dose inferred, filed as 5.0)

Measured: growth inhibition

Cc1c(Cl)cccc1NC(=O)CC1Sc2ccccc2NC1=O (stereo not given)
active: [1]; [9] 83% | [5]; [9] 83% | [6]; [9] 77%
inactive: [1]; [8] 23% | [1]; at 50.0 µM -1.35% and 51.1% | [2]; [8] -7% | [2]; [9] 52% | [2]; at 50.0 µM -6.7% and 44.2% | [3]; [8] 2% | [3]; [9] 38% | [3]; at 50.0 µM -22.2% and 55% | [4]; [8] 8% | [4]; [9] 49% | [4]; at 50.0 µM -1.1% and 27.8% | [5]; [8] 4% | [5]; at 50.0 µM 1.6% and 49.8% | [6]; [8] -1%
6.5% (inactive) and 83% (active): [6]; at 50.0 µM

COc1cccc(NC(=S)C(C#N)C(=O)Nc2cccc(C(F)(F)F)c2)c1 (stereo not given)
active: [1]; [9] 95% | [1]; at 50.0 µM 78.2% | [2]; [8] 74% | [2]; [9] 97% | [2]; at 50.0 µM 84.9% | [3]; [9] 91% | [3]; at 50.0 µM 85.5% | [4]; [9] 88% | [5]; [9] 95% | [5]; at 50.0 µM 87% | [6]; [8] 88% | [6]; [9] 96% | [6]; at 50.0 µM 70.5%
inactive: [1]; [8] 66% | [3]; [8] 52% | [4]; [8] 52% | [4]; at 50.0 µM 43.1% | [5]; [8] 48%

O=C(O)c1ccccc1C(=O)O
inactive: [1]; [8] -3% | [1]; [9] 8% | [1]; at 50.0 µM -29.7% and 15.6% | [2]; [8] -3% | [2]; [9] 4% | [2]; at 50.0 µM -14.8% and 5.1% | [3]; [8] 0% | [3]; [9] 7% | [3]; at 50.0 µM 4.95% and -23.6% | [4]; [8] 4% | [4]; [9] 7% | [4]; at 50.0 µM 21.1% and 54.1% | [5]; [8] 2% | [5]; [9] -6% | [5]; at 50.0 µM -7.45% and -11.4% | [6]; [8] -2% | [6]; [9] 7% | [6]; at 50.0 µM -5.8% and 7%

O=C1c2cc3c(cc2CC12Cc1ccccc1C2)CCC3
inactive: [1]; [8] 23% | [1]; [9] 21% | [1]; at 50.0 µM 20% | [2]; [8] 15% | [2]; [9] 15% | [2]; at 50.0 µM 2.25% | [3]; [8] 22% | [3]; [9] 54% | [3]; at 50.0 µM 46.9% | [4]; [8] 10% | [4]; [9] 16% | [4]; at 50.0 µM 16.8% | [5]; [8] 24% | [5]; [9] 51% | [5]; at 50.0 µM 50% | [6]; [8] 19% | [6]; [9] 23% | [6]; at 50.0 µM 17.4%

CCCCCCCCCCCCN
inactive: [2]; [8] 65% | [2]; at 50.0 µM 45% | [3]; [8] -4% | [4]; at 50.0 µM 26.6% | [7]; at 1.2 µM -14% | [7]; at 3.7 µM -21% | [7]; at 11.0 µM -9% | [7]; at 33.0 µM -5%
active: [1]; [8] 71% | [1]; [9] 99% | [1]; at 50.0 µM 77.5% | [2]; [9] 99% | [3]; [9] 98% | [3]; at 50.0 µM 81.8% | [4]; [8] 73% | [4]; [9] 100% | [7]; at 100.0 µM 97% | [6]; [8] 70% | [6]; [9] 100% | [6]; at 50.0 µM 72.2%

CN(C)CCCN=c1c2ccccc2n(O)c2cccc([N+](=O)[O-])c12
inactive: [1]; [8] 6% | [1]; [9] 2% | [2]; [8] 23% | [2]; [9] -4% | [2]; at 50.0 µM 26.8% | [3]; [8] 2% | [3]; [9] -1% | [3]; at 50.0 µM 46.9% | [4]; [8] 11% | [4]; [9] 8% | [4]; at 50.0 µM 22.4% | [5]; [8] 9% | [5]; [9] -10% | [5]; at 50.0 µM 45.4% | [6]; [8] 7% | [6]; [9] 6% | [6]; at 50.0 µM -31.7%
active: [1]; at 50.0 µM 72.5%

O=C(NN1CCOC1=O)OCCCl
active: [6]; at 50.0 µM 73.5%
inactive: [1]; [8] -2% | [1]; [9] 2% | [1]; at 50.0 µM 24.7% | [2]; [8] -1% | [2]; [9] -6% | [2]; at 50.0 µM 18.7% | [3]; [8] -8% | [3]; [9] -7% | [3]; at 50.0 µM 34.6% | [4]; [8] 9% | [4]; [9] 0% | [4]; at 50.0 µM 24.6% | [6]; [8] -1% | [6]; [9] 1%
